Measured values from PubChem BioAssay AID1159580 (chemical genetic matrix, 2015).
In all, about 5,500 compounds went through this assay and about 2,000 (36%) were called active. Another 18% or so got no clear call; they are omitted. Cut-off read from the data, not from the text of the source: active = normalized growth mostly below about 0.91 (no sharp cut-off); inconclusive = no clear call, values can overlap the other calls; inactive = mostly above about 0.92. This is one part of the list.

Assay: chemical genetic growth profiling, strain panel (AID 1159580);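 note: tested at 20 µM; growth read once vehicle control cultures reached saturation at 30 °C; 1 = growth at the plate median or of vehicle wells; lower values mean less growth of the strain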
Details: S. cerevisiae deletion strains, growth OD

Measured: normalized growth

COc1ccc2c(c1OC)C(=O)O[C@H]2[C@@H]1c2cc3c(cc2CCN1C)OCO3
active: locus YGR078C, strain PAC10, stronger effect = lower value 0.428
inactive: locus YAL013W, strain DEP1, stronger effect = lower value 1.01 | locus YAL040C, strain CLN3, stronger effect = lower value 0.973 | locus YCL061C, strain MRC1 (second series), stronger effect = lower value 1.01 | locus YDR363W, strain ESC2, stronger effect = lower value 1.02 | locus YER002W, strain NOP16, stronger effect = lower value 1.03 | locus YMR263W, strain SAP30, stronger effect = lower value 1 | locus YNL197C, strain WHI3, stronger effect = lower value 1.01 | locus YNL224C, strain SQS1, stronger effect = lower value 0.996 | locus YNL322C, strain KRE1, stronger effect = lower value 1.02 | locus YOR083W, strain WHI5 (second series), stronger effect = lower value 1.07 | locus YPL055C, strain LGE1, stronger effect = lower value 1.01
